Data on nine compounds can be found in PubChem BioAssay (NCI).

The nature of test [1]: NCI Yeast Anticancer Drug Screen. Data for the rad50 strain (AID 155).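 Note: 0% = growth of vehicle-only cultures of the same strain.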 The note with it: S. cerevisiae rad50 strain growth inhibition, stronger effect = higher value. The method, boiled down:
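Vehicle-treated cultures provide the reference for the growth inhibition reported for compound-exposed, repair-deficient yeast.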

Test [2] can be described thus: NCI Yeast Anticancer Drug Screen. Data for the mec2-1 strain (AID 157). As to conditions: S. cerevisiae mec2-1 strain, stronger effect = higher value. The method, boiled down: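 Yeast mec2-1 mutant treated with compound. Readout: growth inhibition vs vehicle controls.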
A short description of test [3]: NCI Yeast Anticancer Drug Screen. Data for the sgs1 mgt1 strain (AID 161).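 Note: 0% = growth of cultures given vehicle only.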 As to conditions: S. cerevisiae sgs1 mgt1 strain, stronger effect = higher value. In short, it runs like this: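 Genetically altered yeast, compound exposure, growth inhibition relative to vehicle.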
The nature of test [4]: NCI Yeast Anticancer Drug Screen. Data for the cln2 rad14 strain (AID 165).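 Note: 0% = growth equal to vehicle treated cultures.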 The note with it: S. cerevisiae cln2 rad14 strain, stronger effect = higher value. In short, it runs like this: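 cln2 rad14 yeast strain; compound exposure; growth inhibition read vs vehicle controls.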
Test [5] in a line: NCI Yeast Anticancer Drug Screen. Data for the bub3 strain (AID 167). The note with it: S. cerevisiae bub3 mutant strain, stronger effect = higher value. The method, boiled down:
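Mutant yeast screening strain plus compound; vehicle-treated cultures serve as the 0% inhibition reference.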

Test [6] in a line: NCI Yeast Anticancer Drug Screen. Data for the mlh1 rad18 strain (AID 175). As to conditions: S. cerevisiae mlh1 rad18 strain growth inhibition, stronger effect = higher value. In short, it runs like this: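 Yeast w/ defined DNA-repair lesions; compound exposure; growth vs vehicle controls → % inhibition.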
The mark [7] stands for this setting: at 5.0 µM (retest, dose inferred, filed as 0.5).
Where [8] appears, read: at 50.0 µM (retest, dose inferred, filed as 5.0).

Compounds without any hit were thinned out: in the full panel of roughly 79,000, 15% have a hit. Unmarked numbers belong to inactive results. Activity calls are given as the source filed them. Cut-off read from the data, not from the text of the source: active = growth inhibition above about 70%; inactive = the rest. *1 amine or outer side, *2 acyl side, *3 side chain or, on linkers, in order; H or OH if unused. Where a SMILES comes first, the peptide text is derived from it. Bridges are numbered along the chain shown (N, C = ends). Roman numbers before positions name the chains, in order. [ ]: non-standard residue; d: D form. Actinocin(1to9) = Cc1c2oc3c(C)ccc(C(=O)[*:2])c3nc-2c(C(=O)[*:1])c(N)c1=O; NMeV = CN[CH](C(=O)O)C(C)C; Sar = CNCC(=O)O

On to `Clc1ccc(Cc2nc3ccccc3s2)cc1`, for which the growth inhibition in test [1] (setting [7]) was -5%; in test [1] (setting [8]), 99% (active); in test [1] (at 50.0 µM), 99.2% (active); in test [2] (setting [7]), 33%; in test [2] (setting [8]) it was 99% (active); in test [2] (at 50.0 µM), 99.5% (active). Further, the growth inhibition in test [3] (setting [7]) is 47%; in test [3] (setting [8]) it was 99% (active); in test [3] (at 50.0 µM), 99.5% (active); in test [4] (setting [7]), 16%; in test [4] (setting [8]), 99% (active); in test [4] (at 50.0 µM) it was 97.3% (active). Further, the growth inhibition in test [5] (setting [7]) was 38%; in test [5] (setting [8]) it was 99% (active); in test [5] (at 50.0 µM), 99% (active); in test [6] (setting [7]), 29%; in test [6] (setting [8]) it was 99% (active); in test [6] (at 50.0 µM) it was 99.3% (active).

As to `C/C=C/c1cc2c(c(=O)o1)C(=O)[C@@H](O)[C@H](C)O2`, the growth inhibition in test [1] (setting [7]) is 8%; in test [1] (setting [8]) it was 17%; in test [1] (at 50.0 µM), 23.5%; in test [2] (setting [7]) it was 11%; in test [2] (setting [8]) it was 21%; in test [2] (at 50.0 µM) it was 2%. In addition, the growth inhibition in test [3] (setting [7]) is 15%; in test [3] (setting [8]) it was 30%; in test [3] (at 50.0 µM) it was 34.5%; in test [4] (setting [7]), 8%; in test [4] (setting [8]) it was 11%; in test [4] (at 50.0 µM) it was -1.15%. For the same compound, the growth inhibition was 14% in test [5] (setting [7]); 28% in test [5] (setting [8]); 18.9% in test [5] (at 50.0 µM); 8% in test [6] (setting [7]); 26% in test [6] (setting [8]); 60.3% in test [6] (at 50.0 µM).

On to `O=C(CCc1ccccc1)ON1C(=S)NC(c2ccccc2)(c2ccccc2)C1=S`, for which the growth inhibition was 14% in test [1] (setting [7]); 42% in test [1] (setting [8]); 29.7% in test [1] (at 50.0 µM); 0% in test [2] (setting [7]); 22% in test [2] (setting [8]); 55.7% in test [2] (at 50.0 µM). Also, the growth inhibition was -11% in test [3] (setting [7]); 64% in test [3] (setting [8]); 63.3% in test [3] (at 50.0 µM); 16% in test [4] (setting [7]); 59% in test [4] (setting [8]); 70.2% (active) in test [4] (at 50.0 µM). For the same compound, the growth inhibition was 0% in test [5] (setting [7]); 47% in test [5] (setting [8]); 79.2% (active) in test [5] (at 50.0 µM); 13% in test [6] (setting [7]); 61% in test [6] (setting [8]); 72.4% (active) in test [6] (at 50.0 µM).

Take `Oc1c(C(Nc2ccccc2)c2ccccc2)ccc2cccnc12` (stereo not given): the growth inhibition is -5% in test [1] (setting [7]); 92% (active) in test [1] (setting [8]); 96.9% (active) in test [1] (at 50.0 µM); -2% in test [2] (setting [7]); 97% (active) in test [2] (setting [8]); 81.2% (active) in test [2] (at 50.0 µM). Moreover, the growth inhibition is -4% in test [3] (setting [7]); 94% (active) in test [3] (setting [8]); 99% (active) in test [3] (at 50.0 µM); -4% in test [4] (setting [7]); 92% (active) in test [4] (setting [8]); 96.2% (active) in test [4] (at 50.0 µM). Moreover, the growth inhibition is -8% in test [5] (setting [7]); 94% (active) in test [5] (setting [8]); 84% (active) in test [5] (at 50.0 µM); 0% in test [6] (setting [7]); 92% (active) in test [6] (setting [8]); 96% (active) in test [6] (at 50.0 µM).

Regarding `O=C1/C(=C/c2ccccc2)CCC/C1=C\c1ccccc1`, the growth inhibition is 27% in test [1] (setting [7]); 60% in test [1] (setting [8]); 83.8% (active) in test [1] (at 50.0 µM); 29% in test [2] (setting [7]); 77% (active) in test [2] (setting [8]); 86.6% (active) in test [2] (at 50.0 µM). The growth inhibition in test [3] (setting [7]) is 36%; in test [3] (setting [8]), 72% (active); in test [3] (at 50.0 µM), 82.3% (active); in test [4] (setting [7]) it was 21%; in test [4] (setting [8]), 52%; in test [4] (at 50.0 µM), 80.3% (active). For the same compound, the growth inhibition in test [5] (setting [7]) was 41%; in test [5] (setting [8]) it was 69%; in test [5] (at 50.0 µM), 84.8% (active); in test [6] (setting [7]), 58%; in test [6] (setting [8]), 76% (active).

Consider `CCC(C)(O)Cc1ccc(Cl)cc1` (stereo not given), for which the growth inhibition in test [1] (setting [7]) is 4%; in test [1] (setting [8]), -3%; in test [1] (at 50.0 µM) it was -14.7%; in test [2] (setting [7]), 1%; in test [2] (setting [8]), -2%; in test [2] (at 50.0 µM) it was 41.9%. Further, the growth inhibition was 0% in test [3] (setting [7]); -1% in test [3] (setting [8]); 1.65% in test [3] (at 50.0 µM); 3% in test [4] (setting [7]); -5% in test [4] (setting [8]); -39.8% in test [4] (at 50.0 µM). The growth inhibition in test [5] (setting [7]) was -6%; in test [5] (setting [8]), -7%; in test [5] (at 50.0 µM), -23.3%; in test [6] (setting [7]) it was 3%; in test [6] (setting [8]), -5%; in test [6] (at 50.0 µM) it was -6.8%.

`O=[N+]([O-])c1ccc([I+]c2ccccc2)cc1`: the growth inhibition was 86% (active) in test [1] (setting [7]); 96% (active) in test [1] (setting [8]); 82.8% (active) in test [1] (at 50.0 µM); 40% in test [2] (setting [7]); 95% (active) in test [2] (setting [8]); 86% (active) in test [2] (at 50.0 µM). The growth inhibition is 77% (active) in test [3] (setting [7]); 96% (active) in test [3] (setting [8]); 87.2% (active) in test [3] (at 50.0 µM); 30% in test [4] (setting [7]); 87% (active) in test [4] (setting [8]); 82.9% (active) in test [4] (at 50.0 µM). Also, the growth inhibition in test [5] (setting [7]) is 61%; in test [5] (setting [8]), 96% (active); in test [5] (at 50.0 µM) it was 88.2% (active); in test [6] (setting [7]), 82% (active); in test [6] (setting [8]), 95% (active).

Take `CCC(C)C1NC(=O)C(NC(=O)c2c3nc4c(C(=O)NC5C(=O)NC(C(C)CC)C(=O)N6CCCC6C(=O)N(C)CC(=O)N(C)C(C(C)C)C(=O)OC5C)ccc(C)c4oc-3c(C)c(=O)c2N)C(C)OC(=O)C(C(C)C)N(C)C(=O)CN(C)C(=O)C2CCCN2C1=O` (stereo not given) (I: TIP[Sar][NMeV] / II: TIP[Sar][NMeV]; ester I:1-I:C, II:1-II:C; linker I:N-II:N via Actinocin(1to9); configuration not given here): the growth inhibition in test [1] (setting [7]) is 66%; in test [1] (setting [8]) it was 98% (active); in test [1] (at 50.0 µM), 91% (active); in test [2] (setting [7]), 33%; in test [2] (setting [8]), 99% (active); in test [2] (at 50.0 µM), 93.7% (active). The growth inhibition in test [3] (setting [7]) is 32%; in test [3] (setting [8]) it was 98% (active); in test [3] (at 50.0 µM), 92.5% (active); in test [4] (setting [7]) it was 38%; in test [4] (setting [8]), 97% (active); in test [4] (at 50.0 µM) it was 90.7% (active). The growth inhibition is 43% in test [5] (setting [7]); 99% (active) in test [5] (setting [8]); 92.6% (active) in test [5] (at 50.0 µM); 67% in test [6] (setting [7]); 98% (active) in test [6] (setting [8]); 88.3% (active) in test [6] (at 50.0 µM).

Turning to `CCNc1nnnn1CC`, the growth inhibition in test [1] (setting [7]) is -37%; in test [1] (setting [8]), 1%; in test [1] (at 50.0 µM), -2.5%; in test [2] (setting [7]), -2%; in test [2] (setting [8]), -2%; in test [2] (at 50.0 µM) it was 2.1%. Further, the growth inhibition in test [3] (setting [7]) is 0%; in test [3] (setting [8]), 5%; in test [3] (at 50.0 µM) it was -5.35%; in test [4] (setting [7]), 2%; in test [4] (setting [8]) it was 4%; in test [4] (at 50.0 µM), 12.3%. Also, the growth inhibition is -1% in test [5] (setting [7]); -2% in test [5] (setting [8]); 22.9% in test [5] (at 50.0 µM); 6% in test [6] (setting [7]); 18% in test [6] (setting [8]); 2.8% in test [6] (at 50.0 µM).
